Assay outcomes deposited in PubChem BioAssay by National Center for Advancing Translational Sciences (NCATS).
An excerpt weighted towards active compounds, which were near 7.2% of everything screened.
MARV entry inh: inhibitors of Marburg virus binding or cell entry; AID 540276; hit rate 1.8% among 300,000; Potency, µM (titrated, usually from 37.8 µM), actives largely listed as inhibitors; Marburg virus pseudotyped entry inhibition, cell reporter; calls by dose curve; tested in HEK293 cells
Sm TGR inh: S. mansoni TGR enzyme inhibition; hit rate 3% among 360,000; Q962Y6; purified TGR, DTNB reduction, TNB absorbance 405 nm; Potency, µM (titrated, usually from 114 µM), most hits filed as inhibitors; AID 485364; also: nearly all actives have a fitted effect of over 60% in size
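Kinetic colorimetric format: TGR-catalysed, NADPH-driven DTNB reduction monitored via TNB absorbance. Enzyme dispensed at 20 nM; compound exposure 15 min at room temperature before reaction start.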
LASV entry inh: Lassa virus entry inhibition | Lassa virus pseudotype entry inhibition, cell reporter | AID 540256 | Potency, µM (highest dose often 37.9 µM), hits mostly inhibitors | hit rate 1.2% among 300,000; calls by dose curve; tested in HEK293 cells; also: nearly all actives have a fitted effect of over 50% in size
FMDV inh: blocks foot and mouth disease virus | FMDV antiviral cell-based qHTS | Potency, µM (doses to about 57.9 µM), actives largely listed as inhibitors | hit rate 1.2% among 410,000; calls by dose curve; tested in HEK293T cells; also: read-out not given here; nearly all actives have a fitted effect of over 45% in size
RE007 growth inh: less growth of the S. pombe RE007 Vpr strain; S. pombe RE007 Vpr strain, BacTiter-Glo ATP luminescence, 24 h; AID 651644; hit rate 0.21% among 360,000; Potency, µM (titrated, usually from 92.2 µM), most hits filed as inhibitors; active = well fitted falling curve with a large enough effect; inconclusive = small, poorly fitted or top-dose-only effect; inactive = no such curve, though single readings can be large or run the other way; also: nearly all actives have a fitted effect of over 50% in size
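Fission yeast RE007 carrying one integrated HIV-1 vpr copy, seeded at OD 0.01 in PMG+AL medium with 23 nL pinned compound. Grown 24 h at 30 degrees; viability read by BacTiter-Glo luminescence after 5 min.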
HCV inhibitor: HCV inhibition; Potency, µM (series often up to 41.8 µM), actives largely listed as inhibitors; hit rate 3.4% among 340,000; Huh7.5.1 HCVcc-Cre infection, luciferase reporter, 44 h
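Whole-lifecycle infectious HCVcc-Cre system; cells 1,000/well, compound then virus (~0.5 moi) added 4 h after plating, 44 h culture. Luciferase read 15 sec following 15 min substrate incubation, room temp.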
A number is an active result; i = inactive; ? = inconclusive; nt = no result shown; ! = repeats disagree; [ ] = remark or other dose. Unless noted, calls follow the shape of the dose curve; as a rule, active = well fitted curve in the direction sought with a large enough effect; inconclusive = small, poorly fitted or top-dose-only effect, or another doubt; inactive = no such curve, though single readings can be large; an effect the other way counts as inactive or inconclusive.

SMILES	MARV entry inh	Sm TGR inh	LASV entry inh	FMDV inh	RE007 growth inh	HCV inhibitor
CCc1c(C)nc2ncnn2c1Nc1ccccc1C	i	i	i	i	i	i
Oc1ccc2ccccc2c1/C=N/Nc1nnc(-c2ncc[nH]2)c2ccccc12	6.51µM	i	?	i	i	3.16µM
CCC1=Nc2cc(C(=O)N3CCC(C)CC3)ccc2Sc2ccc(C)cc21	i	i	i	i	nt	nt
CCCn1c(SCC(=O)Nc2cc(Cl)ccc2OC)n[nH]c1=O	i	i	i	?	i	10µM
CN(C)c1ccc(N=Nc2ccc(C(=O)O)cc2)cc1	2.82µM	39.8µM	7.08µM	11.2µM	i	i
CSc1ccc(CCNC(=O)CCn2c(=O)c3cccn3c3cccnc32)cc1	nt	i	i	i	nt	nt
CCOC(=O)c1c(NC(=O)/C=C/C(=O)O)sc(C)c1-c1ccc(C)c(C)c1	?	i	?	32µM	i	i
CC1CN(C(=O)Nc2ccc(C(=O)NCc3cccc(F)c3)cc2)c2ccccc2S1 (stereo unspecified)	i	i	i	i	nt	nt
CN1CCN(Cc2c(O)ccc3cc(-c4ccccc4)c(=O)oc23)CC1	nt	i	i	i	nt	nt
Cc1ccc2c(c1)c(C)cc[n+]2Cc1ccccc1	10µM	i	?	?	i	?
CCSc1nc2sc3c(c2c(=O)[nH]1)CCCC3	i	i	i	i	i	i
CCCc1nc2sc3c(N4CCC(C)CC4)ncnc3c2c2c1CCCC2	?	i	?	i	nt	nt
CCCCSCCCNC(=O)CN1C(=O)c2cccnc2Oc2ccc(Cl)cc21	nt	i	i	i	nt	nt
O=C(CC(C(=O)O)c1ccc(F)cc1)c1ccc(Cl)cc1 (stereo unspecified)	i	i	i	i	i	i
Cc1ccc(-c2csc(NC(=O)C3CCN(S(=O)(=O)c4cccs4)CC3)n2)cc1	?	i	?	?	nt	10µM
O=C1NNC(c2ccccc2)=N/C1=C\c1ccccc1	nt	i	nt	i	i	i
CCN1CCOC(=O)C1CC(=O)Nc1cc(Cl)ccc1C (stereo unspecified)	i	7.9µM	i	i	nt	nt
COc1ccc(OC)c(-c2csc(NC(=O)Cc3cccs3)n2)c1	i	i	0.32µM	i	i	?
N#Cc1c(N)n(-c2ccc(N)cc2)c2nc3ccccc3nc12	i	i	i	i	i	i
O=C1CS(=O)(=O)C2(C(=O)N(Cc3ccccc3Cl)c3ccccc32)N1c1ccc(F)cc1 (stereo unspecified)	nt	i	i	i	nt	nt
CCOC(=O)C1(Cc2ccc(Cl)cc2)CCN(C(C)Cc2ccc(O)c(OC)c2)CC1 (stereo unspecified)	nt	i	nt	?	i	10µM
Cn1nnc(NC(=S)NC(=O)/C=C/c2ccco2)n1	i	3.16µM	i	i	i	i
CC(=O)Nc1ccc2oc(C)nc2c1	i	i	i	i	i	i
CCCCCOc1ccc(C)cc1CN(CCCl)CCCl	?	11µM	?	i	?	?
COc1cc(OC)c(N(C)C(=O)c2sc3nc4n(c(=O)c3c2C)CCCCC4)cc1Cl	nt	i	i	i	nt	nt
SMILES	MARV entry inh	Sm TGR inh	LASV entry inh	FMDV inh	RE007 growth inh	HCV inhibitor
Cc1nn(-c2ccc(N3CCOCC3)nn2)c(C)c1CCC(=O)Nc1ccc(F)cc1F	nt	i	i	i	nt	nt
COc1ccc(CNCCC(c2ccc(OC(C)C)cc2)C(C)C)cc1OC (stereo unspecified)	?	i	21µM	?	i	8.9µM
Cc1cc(Nc2ccccc2C)nc(-n2nc(C)cc2C)n1	nt	i	?	i	nt	nt
CC(C)=CCCC(C)=CCN1C(=O)[C@@]2(CC(C)=CC[C@@H](C)O2)c2c(Br)cccc21	i	nt	nt	nt	nt	nt
Cc1cc(CN2CCCC(N3CCc4ccccc4C3)C2)cc(C)c1O (stereo unspecified)	nt	45µM	nt	i	i	i
CCNC(=S)NNC(=O)c1ccccn1	?	i	?	i	i	i
CCSC(=O)CCCCCCCCCCCO	i	i	i	i	3.2µM	i
COc1ccc(-c2cn(-c3ccc(C)c(C)c3)c(=S)[nH]2)cc1OC	i	?	i	?	i	?
COc1ccc(/C=C/c2c([N+](=O)[O-])c(=O)n(C)c(=O)n2C)cc1OC	?	i	i	nt	i	i
CC(=O)c1cccc(NC(=O)c2c(F)c(F)c(F)c(F)c2F)c1	i	i	i	i	i	?
CCC(CC)C(=O)N1CCc2cc(OC)c(OC)cc2C1COc1ccc(C(=O)OC)cc1 (stereo unspecified)	nt	i	i	?	nt	nt
c1ccc2c(c1)nc(Nc1ccc(N3CCCCC3)cc1)c1nncn12	nt	i	nt	i	i	?
O=C(CSc1nc2ccccc2n1-c1ccccc1)Nc1ncc(Cl)cc1Cl	1.1µM	i	2.5µM	i	i	?
Cc1cc(C)n(CCc2nc(-c3ccco3)cs2)n1	i	40µM	i	i	i	i
Cc1sc2ncnc(N3CCC(C(=O)N(C)CC(=O)Nc4ccc(Cl)c(C(F)(F)F)c4)CC3)c2c1C	?	i	7.1µM	?	i	8.9µM
Cc1csc2ncnc(NNC(=O)c3ccc(Cl)cc3)c12	?	i	?	?	i	7.94µM
CC12CC[C@H]3[C@@H](CCC4(O)C[C@H](O)CCC34/C=N/NC(=O)c3ccccc3Cl)C1(O)CCC2C1=CC(=O)OC1 (stereo partly specified)	nt	i	nt	i	i	i
CCOC(=O)Cc1c(C)c2ccc(N(CC)CC)cc2oc1=O	i	i	i	i	i	10µM
CC(C)N1CCc2c(sc(NC(=O)c3ccc([N+](=O)[O-])o3)c2C(N)=O)C1	nt	i	nt	nt	nt	nt
Oc1c(C(c2ccco2)N2CCN(C(c3ccccc3)c3ccccc3)CC2)sc2ncnn12 (stereo unspecified)	i	?	nt	i	i	14µM
CN1CCN(C(=O)c2ccc(CS(=O)(=O)c3c(Cl)cccc3Cl)o2)CC1	nt	i	nt	i	i	i
CCCCn1c(SCc2ccc(C(=O)OC)o2)nc2cc(S(N)(=O)=O)ccc21	i	i	?	nt	i	2.5µM
COc1cccc(N2CC(NC(=O)c3ccco3)CC2=O)c1 (stereo unspecified)	nt	i	i	i	nt	nt
Cc1cc(C)nc(N(C#N)CC(=O)N(c2ccccc2)C(C)C)n1	i	i	i	i	i	i
O=C(Cn1c(=O)nc(-c2ccccc2)c2ccccc21)NCCCc1ccccc1	i	i	i	i	nt	nt
COc1cc(NC(=O)c2ccc(-c3cccc(F)c3)o2)ccc1NC(=O)c1ccccc1Cl	nt	nt	nt	?	i	7.1µM
